Measurements reported in PMC5540273 (PLoS ONE, 2017).
Like-named read-outs stand apart in the source and are kept apart here.

How the values were obtained:
[1] = tested on: FLT1; details: concentration: 1 μM, replicates: in singlicate; n = 1
[2] = tested on: FLT3-autoinhibited; details: concentration: 1 μM, replicates: in singlicate; n = 1
[3] = tested on: FLT3; details: concentration: 1 μM, replicates: in singlicate; n = 1
[4] = tested on: FLT4; details: concentration: 1 μM, replicates: in singlicate; n = 1
[5] = tested on: FRK; details: concentration: 1 μM, replicates: in singlicate; n = 1
[6] = tested on: FYN; details: concentration: 1 μM, replicates: in singlicate; n = 1
[7] = tested on: GAK; details: concentration: 1 μM, replicates: in singlicate; n = 1
[8] = tested on: T1, GCN2(Kin.Dom.2,S808G); details: concentration: 1 μM, replicates: in singlicate; n = 1
T1 construct: gene EIF2AK4

[9] = tested on: GRK1; details: concentration: 1 μM, replicates: in singlicate; n = 1
[10] = tested on: T2, GRK2; details: concentration: 1 μM, replicates: in singlicate; n = 1
T2 construct: gene ADRBK1

[11] = tested on: T3, GRK3; details: concentration: 1 μM, replicates: in singlicate; n = 1
T3 construct: gene ADRBK2

[12] = tested on: GRK4; details: concentration: 1 μM, replicates: in singlicate; n = 1
[13] = tested on: GRK7; details: concentration: 1 μM, replicates: in singlicate; n = 1
[14] = tested on: GSK3A; details: concentration: 1 μM, replicates: in singlicate; n = 1
[15] = tested on: GSK3B; details: n = 1
[16] = tested on: T4, HASPIN; details: concentration: 1 μM, replicates: in singlicate; n = 1
T4 construct: gene GSG2

[17] = tested on: HCK; details: concentration: 1 μM, replicates: in singlicate; n = 1
[18] = tested on: HIPK1; details: concentration: 1 μM, replicates: in singlicate; n = 1
[19] = tested on: HIPK2; details: concentration: 1 μM, replicates: in singlicate; n = 1
[20] = tested on: HIPK3; details: concentration: 1 μM, replicates: in singlicate; n = 1
[21] = concentration: 1 μM, replicates: in singlicate
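Further: KINOMEscan kinase panel screen.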

In the case of `FC(F)(F)c1ccccc1-c1cc(-c2c[nH]nc2-c2ccccn2)ccn1` [GW679396], the “%Inh” value [1] is reported as 18%, the “%Inh” value [2] is reported as 0% and the “%Inh” value [3] is reported as 0%. The “%Inh” value [4] was 0%, the “%Inh” value [5] was 17% and the “%Inh” value [6] was 0%. The “%Inh” value [7] was 27%, the “%Inh” value [8] was 0% and the “%Inh” value [9] was 0%. The “%Inh” value [10] was 0%, the “%Inh” value [11] was 14% and the “%Inh” value [12] was 0%. For the same compound, the “%Inh” value [13] was 0%, the “%Inh” value [14] was 2% and the “%Inh” value [15, 21] was 12%. For the same compound, the “%Inh” value [16] was 0%, the “%Inh” value [17] was 0% and the “%Inh” value [18] was 0%. The “%Inh” value [19] was 0% and the “%Inh” value [20] was 17%.

In the case of `COc1cccc(NC(=O)Nc2ccc(C)c(-c3ccc(C(=O)Nc4ccncc4)cc3)c2)c1` [GSK1398474], the “%Inh” value [1] is reported as 37%, the “%Inh” value [2] is reported as 0% and the “%Inh” value [3] is reported as 25%. The “%Inh” value [4] was 41%, the “%Inh” value [5] was 10% and the “%Inh” value [6] was 25%. The “%Inh” value [7] was 0%, the “%Inh” value [8] was 0% and the “%Inh” value [9] was 28%. For the same compound, the “%Inh” value [10] was 0%, the “%Inh” value [11] was 0% and the “%Inh” value [12] was 3%. For the same compound, the “%Inh” value [13] was 0%, the “%Inh” value [14] was 10% and the “%Inh” value [15, 21] was 13%. For the same compound, the “%Inh” value [16] was 0%, the “%Inh” value [17] was 0% and the “%Inh” value [18] was 0%. The “%Inh” value [19] was 0% and the “%Inh” value [20] was 20%.

`CC(=O)c1c(C)c2cnc(Nc3ccc(N4CCNCC4)cn3)nc2n(C2CCCC2)c1=O` was tested, and the “%Inh” value [1] was 0%, the “%Inh” value [2] was 0% and the “%Inh” value [3] was 0%. The “%Inh” value [4] was 0%, the “%Inh” value [5] was 7% and the “%Inh” value [6] was 0%. For the same compound, the “%Inh” value [7] was 0%, the “%Inh” value [8] was 0% and the “%Inh” value [9] was 10%. The “%Inh” value [10] was 0%, the “%Inh” value [11] was 9% and the “%Inh” value [12] was 7%. For the same compound, the “%Inh” value [13] was 8%, the “%Inh” value [14] was 0% and the “%Inh” value [15, 21] was 0%. The “%Inh” value [16] was 0%, the “%Inh” value [17] was 0% and the “%Inh” value [18] was 20%. The “%Inh” value [19] was 0% and the “%Inh” value [20] was 0%.

For `Cc1c(Cn2c(C)c(C)n3c(=O)cc(N4CCOCC4)nc23)cccc1C(F)(F)F` [GSK2328680], the “%Inh” value [1] was 8%, the “%Inh” value [2] was 0% and the “%Inh” value [3] was 0%. The “%Inh” value [4] was 0%, the “%Inh” value [5] was 6% and the “%Inh” value [6] was 2%. For the same compound, the “%Inh” value [7] was 8%, the “%Inh” value [8] was 0% and the “%Inh” value [9] was 9%. The “%Inh” value [10] was 0%, the “%Inh” value [11] was 0% and the “%Inh” value [12] was 0%. For the same compound, the “%Inh” value [13] was 0%, the “%Inh” value [14] was 13% and the “%Inh” value [15, 21] was 11%. For the same compound, the “%Inh” value [16] was 0%, the “%Inh” value [17] was 0% and the “%Inh” value [18] was 0%. The “%Inh” value [19] was 0% and the “%Inh” value [20] was 13%.

For `Cc1ccc(-c2nc(Nc3ccncc3)c3ccccc3n2)s1` [GSK189015], the “%Inh” value [1] was 39%, the “%Inh” value [2] was 17% and the “%Inh” value [3] was 23%. The “%Inh” value [4] was 10%, the “%Inh” value [5] was 7% and the “%Inh” value [6] was 0%. The “%Inh” value [7] was 53%, the “%Inh” value [8] was 13% and the “%Inh” value [9] was 9%. For the same compound, the “%Inh” value [10] was 1%, the “%Inh” value [11] was 0% and the “%Inh” value [12] was 13%. For the same compound, the “%Inh” value [13] was 0%, the “%Inh” value [14] was 18% and the “%Inh” value [15, 21] was 28%. For the same compound, the “%Inh” value [16] was 54%, the “%Inh” value [17] was 10% and the “%Inh” value [18] was 0%. For the same compound, the “%Inh” value [19] was 0% and the “%Inh” value [20] was 41%.

For `O=c1cc(N2CCOCC2)nc2n(Cc3cccc(Cl)c3Cl)c3ccccc3n12` [GSK2299009], the “%Inh” value [1] was 41%, the “%Inh” value [2] was 9% and the “%Inh” value [3] was 28%. For the same compound, the “%Inh” value [4] was 16%, the “%Inh” value [5] was 0% and the “%Inh” value [6] was 17%. The “%Inh” value [7] was 19%, the “%Inh” value [8] was 0% and the “%Inh” value [9] was 0%. For the same compound, the “%Inh” value [10] was 0%, the “%Inh” value [11] was 0% and the “%Inh” value [12] was 25%. The “%Inh” value [13] was 0%, the “%Inh” value [14] was 5% and the “%Inh” value [15, 21] was 14%. For the same compound, the “%Inh” value [16] was 0%, the “%Inh” value [17] was 0% and the “%Inh” value [18] was 9%. For the same compound, the “%Inh” value [19] was 0% and the “%Inh” value [20] was 19%.

In the case of `Nc1nccc(-c2c(-c3ccc(F)cc3)ncn2C2CCN(Cc3ccccc3)CC2)n1` [SB-219980], the “%Inh” value [1] is reported as 0%, the “%Inh” value [2] is reported as 18% and the “%Inh” value [3] is reported as 0%. The “%Inh” value [4] was 0%, the “%Inh” value [5] was 10% and the “%Inh” value [6] was 0%. For the same compound, the “%Inh” value [7] was 12%, the “%Inh” value [8] was 1% and the “%Inh” value [9] was 27%. The “%Inh” value [10] was 36%, the “%Inh” value [11] was 6% and the “%Inh” value [12] was 0%. The “%Inh” value [13] was 6%, the “%Inh” value [14] was 16% and the “%Inh” value [15, 21] was 11%. For the same compound, the “%Inh” value [16] was 0%, the “%Inh” value [17] was 9% and the “%Inh” value [18] was 0%. The “%Inh” value [19] was 0% and the “%Inh” value [20] was 0%.

With `CS(=O)(=O)Cc1ccc(Nc2nccc(-c3c(-c4cccc(NC(=O)C5CCCCC5)c4)nn4ncccc34)n2)cc1` [GSK350559] the “%Inh” value [1] was 63%, the “%Inh” value [2] was 25% and the “%Inh” value [3] was 88%. The “%Inh” value [4] was 52%, the “%Inh” value [5] was 4% and the “%Inh” value [6] was 1%. The “%Inh” value [7] was 14%, the “%Inh” value [8] was 0% and the “%Inh” value [9] was 0%. For the same compound, the “%Inh” value [10] was 44%, the “%Inh” value [11] was 0% and the “%Inh” value [12] was 0%. For the same compound, the “%Inh” value [13] was 5%, the “%Inh” value [14] was 0% and the “%Inh” value [15, 21] was 20%. For the same compound, the “%Inh” value [16] was 17%, the “%Inh” value [17] was 1% and the “%Inh” value [18] was 5%. For the same compound, the “%Inh” value [19] was 14% and the “%Inh” value [20] was 23%.

With `Cn1cncc1C(=O)NC1CCN(c2ccnc(Nc3ccc(F)cc3)n2)C1` (stereo not shown) [GSK1379717] the “%Inh” value [1] was 12%, the “%Inh” value [2] was 1% and the “%Inh” value [3] was 0%. For the same compound, the “%Inh” value [4] was 99.1%, the “%Inh” value [5] was 0% and the “%Inh” value [6] was 42%. For the same compound, the “%Inh” value [7] was 0%, the “%Inh” value [8] was 0% and the “%Inh” value [9] was 18%. For the same compound, the “%Inh” value [10] was 0%, the “%Inh” value [11] was 0% and the “%Inh” value [12] was 0%. For the same compound, the “%Inh” value [13] was 0%, the “%Inh” value [14] was 12% and the “%Inh” value [15, 21] was 8%. The “%Inh” value [16] was 0%, the “%Inh” value [17] was 0% and the “%Inh” value [18] was 0%. The “%Inh” value [19] was 0% and the “%Inh” value [20] was 3%.

For `O=C(Nc1n[nH]c2nc(-c3cccs3)c(Br)cc12)C1CCCC1` [SB-743341], the “%Inh” value [1] was 10%, the “%Inh” value [2] was 34% and the “%Inh” value [3] was 39%. The “%Inh” value [4] was 0%, the “%Inh” value [5] was 5% and the “%Inh” value [6] was 6%. The “%Inh” value [7] was 0%, the “%Inh” value [8] was 0% and the “%Inh” value [9] was 26%. The “%Inh” value [10] was 0%, the “%Inh” value [11] was 24% and the “%Inh” value [12] was 33%. The “%Inh” value [13] was 11%, the “%Inh” value [14] was 96.6% and the “%Inh” value ([15]; 1 µM) was 81%. The “%Inh” value [16] was 0%, the “%Inh” value [17] was 8% and the “%Inh” value [18] was 20%. For the same compound, the “%Inh” value [19] was 25% and the “%Inh” value [20] was 52%.

With `COc1ccc(CSc2nnc(-c3ccc4c(c3)CCO4)o2)cc1` the “%Inh” value [1] was 0%, the “%Inh” value [2] was 0% and the “%Inh” value [3] was 0%. For the same compound, the “%Inh” value [4] was 0%, the “%Inh” value [5] was 0% and the “%Inh” value [6] was 0%. The “%Inh” value [7] was 0%, the “%Inh” value [8] was 33% and the “%Inh” value [9] was 0%. The “%Inh” value [10] was 0%, the “%Inh” value [11] was 3% and the “%Inh” value [12] was 1%. For the same compound, the “%Inh” value [13] was 0%, the “%Inh” value [14] was 75% and the “%Inh” value ([15]; 1 µM) was 0%. For the same compound, the “%Inh” value [16] was 42%, the “%Inh” value [17] was 0% and the “%Inh” value [18] was 9%. The “%Inh” value [19] was 0% and the “%Inh” value [20] was 0%.
